# Assay results from PubChem BioAssay AID1671193 (National Center for Advancing Translational Sciences (NCATS), 2021).
# Hit rate of the full screen: of about 150,000 compounds, about 180 (0.12%) were called active. Another 6% or so got no clear call; they are omitted. The list comes from a sample in which actives are over-represented; it also holds similar structures and randomly drawn compounds. Entries that show only a call come without a potency. A number with no mark means an inactive call. The call rests on the fitted dose curve; in most records, active means well fitted cell-killing curve with a large enough effect; inconclusive means small, poorly fitted or top-dose-only effect, or effect the other way; inactive means flat fitted curve, though single readings scatter.
# Experiment: GF-AFC viability counterscreen for inhibitors of alpha-synuclein gene (SNCA) expression; further: nearly all actives have a fitted effect of over 30% in size
# Conditions: HEK-293-SNCA-luc viability, GF-AFC fluorescence, 24 h; series mostly up to 57.1 µM
# From the text: Assay Submitter (PI): Daniel R. Scoles Ph.D.
# Department of Neurology, University of Utah, Salt Lake City, Utah
# Accumulation of alpha-synuclein is a main underlying pathological feature of Parkinson's disease (PD) and alpha-synucleinopathies, for which lowering expression of the alpha-synuclein gene (SNCA) is a potential therapeutic avenue. Using a cell-based luciferase reporter of SNCA expression we performed a quantitative high throughput screen (qHTS) of 155,885 compounds in dose response. The screening assay was generated using genome editing to insert the luciferase gene downstream and in frame of the SNCA gene in HEK-293 cells (1). A viability counterscreen using GF-AFC was used to eliminate cytotoxic and false positive compounds. After in silico analysis (clustering, removal of frequent hitter nuisance chemotypes), inhibitor compounds from the primary screen were selected for follow up and re-tested at 11-doses in the SNCA-luc cells (luciferase and GF-AFC confirmation), and in CMV-luc expressing cell line to flag general transcriptional repressors.
# Described herein are the results of the GF-AFC viability counterscreen for SNCA inhibitors; inactivity (no decrease in fluorescence signal, not cytotoxic) is the desired output for this assay.
# 1. Dansithong, W., Paul, S., Scoles, D. R., Pulst, S. M., and Huynh, D. P. (2015) Generation of SNCA Cell Models Using Zinc Finger Nuclease (ZFN) Technology for Efficient High-Throughput Drug Screening. PLoS ONE 10, e0136930.
# SEQUENCE No. (e.g., 1, 2, 3, etc.); […] (e.g., Cells, Incubation, Reagent, etc.); VALUE; DESCRIPTION
# 1; Cells; 4 uL; Dispense 1500 HEK-293-SNCA-luc cells/well into Greiner 1536-well white / solid bottom tissue culture treated plate. The plate was covered with metal lids with gas-exchange holes.
# 2; Incubate; 24 hours; Incubate at 37C, 5% CO2, 95% RH.
# 3; Compounds; 23 nL; Compounds and controls were transferred via a Kalypsys Pin Tool (Wako USA) equipped with a 1536-slotted pin array. The plate was covered with metal lids with gas-exchange holes.
# 4; Incubate; 24 hours; Incubate at 37C, 5% CO2, 95% RH.
# 5; Dispense; 1 uL; Dispense Gly-Phe-7-amino-4-trifluoromethylcoumarin (GF-AFC, prepared at 125 uM in PBS) was added. The plate was covered with metal lids with gas-exchange holes.
# 6; Incubate; 30 min; Incubate at 37C, 5% CO2.
# 7; Detector; Fluorescence; Measure fluorescence with ViewLux microplate reader (PerkinElmer) equipped with 405/10 excitation and 540/25 emission filters.
# 8; Dispense; 3 uL; Dispense ONE-Glo ([…]) lucifase detection reagent was added to each well. Plates were covered with metal lids with gas-exchange holes.
# 9; Incubate; 15 min; Incubate at room temperature.
# 10; Detector; Luminescence; Measure luminescence with ViewLux microplate reader (PerkinElmer) equipped with clear filters.
# NOTES (numbers refer to sequence above)
# 1; HEK-293-SNCA-luc were cultured and suspended in phenol-red free DMEM (4.5 g/L glucose, 25 mM HEPES, cat #21063 (Thermo)).
# 3; Compounds were added to the assay plate in an 11-point intra plate dose response, 1:3 titration in DMSO with a final concentration range of […]. Vehicle-only plates, with DMSO being pin-transferred to every well, were inserted at the beginning of screening runs to confirm expected assay performance. Activity was normalized to wells containing medium only (-100% activity, full inhibition) and SNCA-luc cells treated with DMSO vehicle control (0% activity), contained on the same plate as test samples.
# 10; Signals were analyzed, and dose-response curves were fit using the Hill equation. Compounds in curve classes -1.1, -1.2, -2.1, -2.2 in the SNCA-luc assay were considered active. Compounds were eliminated from further consideration if also active (curve class -1.1, -1.2, -1.3, -1.4, -2.1, -2.2, -2.3, -2.4) in the GF-AFC cytotoxicity assay.
Structure (SMILES),Potency,"activity change, negative = cytotoxicity"
COC(=O)[C@@H]1Cc2ncn(Cc3ccccc3)c2CN1C(=O)CC(C)(C)C,inactive,
COc1cccc(-c2cc(-c3nc(-c4ccc5nc[nH]c5c4)no3)[nH]n2)c1,inactive,
CCc1ccccc1NC(=O)N1CCCC(Cn2c(C)nc3cccnc32)C1 (stereo not drawn),inactive,
Cn1ccnc1CNCC1(COc2ccc(C(F)(F)F)cn2)C[C@@H](O)[C@@H](O)C1 (stereo partly drawn),inactive,
CCc1ccc(NC(=O)Cn2ccn3nc4c(c3c2=O)CCCC4)cc1,inactive,
O=C(NCc1ccc(F)cc1)C1CCCN(c2ccnc3ccnn23)C1 (stereo not drawn),inactive,
COc1ccc(CC(=O)N2CC[C@@H](CC(=O)O)[C@@H](CCN3CCNCC3)C2)cc1,inactive,
COc1ccc(OC)c2nc(-c3cccc(C)c3)c(CN3CCCC(O)C3)cc12 (stereo not drawn),inactive,
CCOC(=O)C1CCN(C(=O)C2CCc3nnc(CN[S+](C)(=O)[O-])n32)CC1 (stereo not drawn),inactive,
NCc1ccccc1-c1cccc(C(F)(F)F)c1,inactive,
CC(C)Cn1c(=O)c(C(=O)NCc2ccccc2Cl)nc2cccnc21,inactive,
COc1cc(CNCCOc2ccccc2)ccc1OCC(O)CN1CCOCC1 (stereo not drawn),inactive,
Cc1cccc(CN2CCCN(Cc3ccncc3)C(c3ccccc3)CC(=O)NCC2)c1 (stereo not drawn),inactive,
FC(F)(F)c1ccc(CN2CCCC3(CC(c4ccccc4)=NO3)C2)cc1 (stereo not drawn),inactive,
O=C(NC1CCN(c2ccnc3ccnn23)C1)c1ccccc1F (stereo not drawn),inactive,
CN1CCC2(CC1)Cc1ccccc1CN(C(=O)c1cccc(Cl)c1)C2,inactive,
CCc1cccc(NC(=O)N2[C@@H]3CC[C@H]2CC(NC(=O)c2ccc(F)cc2)C3)c1 (stereo partly drawn),inactive,
COc1ccc2c(c1)OCC(C(=O)NCc1cc3cc(OC)ccc3[nH]1)C2 (stereo not drawn),inactive,
CC(C)C(=O)N1CCC2(CC1)OC(=O)N(Cc1ccccc1F)C2(C)c1ccccc1 (stereo not drawn),inactive,
COc1ccccc1CN1Cc2cc(NC(=O)C3CCCC3)ccc2OC(C)C1=O (stereo not drawn),inactive,
CC1=C[C@@H](CNC(C)C)[C@H](C(C)C)C[C@H]1Cc1nnc(-c2ccncc2)o1,inactive,
CC(C)Cc1ccc(CN2CCC3(CC2)Cc2ccccc2CNC3=O)cc1,inactive,
CC1(CCCCc2ccccc2)COc2ccc(C(=O)N3CCNC(=O)C3)cc2N1 (stereo not drawn),inactive,
Cc1cccnc1CN1CCN(C(=O)Cn2nnnc2CN2CCCC2)CC1,inactive,

Structure (SMILES),Potency,"activity change, negative = cytotoxicity"
CC1=C[C@@H](CN2CCC(O)CC2)[C@H](C(C)C)C[C@H]1Cc1nnc(-c2ccccc2F)o1,inactive,
CCSc1ncc(Cl)c(C(=O)Nc2cc(C)ccc2C)n1,inactive,
Cc1cccc(OCC2CCCN(c3ncncn3)C2)c1 (stereo not drawn),inactive,
O[C@H]1[C@H](NCc2ccco2)[C@H]2CO[C@H](O2)[C@@H]1N1CCC(Cc2ccccc2)CC1,inactive,
C[C@@H](c1ccccc1)N(C)C(=O)c1cc(COc2cccc(F)c2)[nH]n1,inactive,
COc1ccc(-c2cc(-c3cnc4[nH]ccc4c3)cn3cncc23)cn1,,-7.15% [at 87.6 µM]
Cc1cccc(C(=O)N2CCC(OC3CCN(Cc4ccccc4)CC3)CC2)c1,inactive,
O=C(c1ccc(F)cc1)N1CCN(c2cc(-c3ccc(F)cc3)[nH]n2)CC1,inactive,
COc1cccc(-c2cn3c(n2)N(C(=O)Cc2ccccc2)CCC3)c1,inactive,
O=C(C1CCCC1)N1CCc2nc(C3CC3)nc(-c3ccc(O)cc3)c2C1,inactive,
COc1ccc(S(=O)(=O)N2CCC(n3cnnc3-c3ccccc3)CC2)cc1Cl,inactive,
O=C(CCC[C@H]1NC[C@@H]2C[C@H]1CN(Cc1ccccc1)C2)N1CCN(C2CCCCC2)CC1,inactive,
OC1CN(Cc2ccccc2)CCN(C2CCN(c3ccccc3F)CC2)C1 (stereo not drawn),inactive,
COc1ccc(NC(=O)c2nc3sccn3c2-c2cccnc2)cc1,inactive,
COc1ccc(N2CCN(c3nc(C(=O)NC4CCCCCC4)cs3)CC2)cc1,inactive,
CC(=O)c1c(C)nn(C(C)CC(=O)N2C[C@H]3CC=CC[C@H]3C2)c1C (stereo partly drawn),inactive,
Cc1ccc(CSc2oc(-c3cccs3)nc2S(=O)(=O)c2ccc(C)cc2)cc1,inactive,
O=C(CCc1ccccc1)Nc1ccc([C@@H](O)[C@H]2COCC(=O)N2Cc2ccccc2F)cc1,inactive,
CN(C)C[C@@H]1CN(S(C)(=O)=O)C[C@H]1NC(=O)c1nn(C)c2ccccc12,inactive,
O=C(Cc1cccc(F)c1)N1CCC2(CCC2N2CCOCC2)CC1 (stereo not drawn),inactive,
Cc1cc(NC(=O)c2ccc3c(c2)N(C)C2CCCCCN2C3=O)ccc1F (stereo not drawn),,-3.22% [at 12.5 µM]
O=C(NC1CCN(c2nc3ncccc3o2)CC1)c1ccc(Cl)nc1,inactive,
O=C(Cc1ccc(F)cc1)N1CCC(n2cc(-c3nc(-c4ccccc4)no3)nn2)CC1,inactive,
Cc1ccc(S(=O)(=O)N2CCCC(Cn3c(C4CC4)nc4cccnc43)C2)cc1C (stereo not drawn),inactive,
